Experimental data as given in PubChem BioAssay AID463190 (Sanford-Burnham Center for Chemical Genomics, 2010).
Screen size: about 330,000 compounds; about 7,300 (2.2%) were called active. The sample as a whole holds a higher share of actives than the screen did. Values without a mark were called inactive.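 Rule for the calls: active = inhibition of at least 40%; inactive = the rest.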

Experiment: growth inhibition of tim10-1 ts yeast – luminescence, uHTS, primary screen (AID 463190);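 note: mutant grown at 25 °C; 0% = DMSO wells with yeast and 100% = wells holding no yeast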
Settings: S. cerevisiae tim10-1 ts strain growth, BacTiter-Glo, 24 h; at 20 µM; hits give high values
In the case of `O=C(Nc1ccccc1)O/N=C1\CCCCC1c1ccc([N+](=O)[O-])cc1[N+](=O)[O-]` (stereo not drawn), the inhibition is reported as 24.7%. For `COc1ccc(Oc2cn[nH]c2-c2ccc(OC)cc2O)cc1`, the inhibition was 50.1% (active). For `CCOC(=O)c1ccc(N2C(=O)CC(N3CCN(C(=O)c4ccccc4)CC3)C2=O)cc1` (stereo not drawn), the inhibition was 20%. Work on `Cc1csc(NC(=S)Nc2cccc(Cl)c2)n1` yielded an inhibition of 29.1%. In the case of `CNS(=O)(=O)c1cccc(C(=O)OCCCC(=O)c2ccccc2)c1`, the inhibition is reported as 3.9%. For `CC(C)Cn1c(N)c(C(=O)NCc2cccs2)c2nc3ccccc3nc21`, the inhibition was 43.7% (active). For `COC(=O)c1c(-c2cccs2)csc1NC(=O)CSc1ncnc2sc(C)c(C)c12`, the inhibition was 17.6%. `CCOc1ccc(-n2c(SC(C)C(=O)OC)nc3c(c2=O)SCC3)cc1` (stereo not drawn) showed an inhibition of 10.7%. For `O=C(COC(=O)CCCSc1nc2ccccc2[nH]1)Nc1ccc(Oc2ccccc2)cc1`, the inhibition was 14.2%. Work on `CNC(=O)c1[nH]cnc1C(=O)N[C@@H](CC(C)C)C(=O)OCc1ccccc1` yielded an inhibition of 18.1%. For `NS(=O)(=O)c1cc2c(cc1Cl)NC(C(Cl)Cl)NS2(=O)=O` (stereo not drawn), the inhibition was 0.045%. In the case of `COc1ccc(-c2cc(=O)oc3cc(OCC(=O)N[C@@H](Cc4c[nH]c5ccccc45)C(=O)O)ccc23)cc1`, the inhibition is reported as 16.2%. `O=C(NCCN1C(=O)S/C(=C\c2cccnc2)C1=O)c1ccc(S(=O)(=O)N2CCCC2)cc1` gave an inhibition of 18.6%. `COc1ccccc1CCNC(=O)c1c(C)nn(CC(C)C)c1Cl` gave an inhibition of 16.6%. Compound `CN(C)c1ccc(/C=C/C(=O)c2ccc(C(C)(C)C)cc2)cc1[N+](=O)[O-]` has an inhibition of 27.1%. In the case of `CCCc1nc2c(c(=O)c3ccccc3n2C)c(=O)n1C1CCCCCC1`, the inhibition is reported as 43.1% (active). In the case of `Nc1ccccc1SC(C[N+](=O)[O-])c1ccccc1` (stereo not drawn), the inhibition is reported as 48.9% (active). In the case of `COc1ccccc1OCC(=O)O/N=C(\N)c1ccccn1`, the inhibition is reported as 22.7%. With `C/C(=N\NC(=S)NCc1ccccc1)C1CCCCC1` the inhibition was 42.6% (active). In the case of `CCOC(=O)/C=C/c1ccc(C(F)(F)F)cc1S(=O)(=O)NC(C)(C)C`, the inhibition is reported as 44.1% (active). In the case of `CCC(C)(C)n1nnnc1C(c1cccs1)N1CCN(c2nc3ccccc3s2)CC1` (stereo not drawn), the inhibition is reported as 36.1%. In the case of `O=C(/C=C/c1c(F)cccc1Cl)Nc1nn[nH]n1`, the inhibition is reported as 10.7%. Work on `Cc1cc(OC(=O)c2c(Cl)cccc2Cl)nc(C)n1` yielded an inhibition of 35%. `CC(C)CC(=O)N/C(N)=N/c1nc2ccccc2s1` showed an inhibition of 19.6%. For `CCOC(=O)c1c(-c2ccccc2)oc2ccc(OCC(=O)NN)cc12`, the inhibition was 45.4% (active). Work on `COc1cccc(NC(=S)N(CCc2c(C)[nH]c3ccccc23)Cc2ccco2)c1` yielded an inhibition of 32.4%. In the case of `O=C(N/N=C1\CCSC1)c1cc(Cl)ccc1O`, the inhibition is reported as -11.5%. In the case of `CCCCCCCNC(=O)C1(CC2CC(c3cccc(Br)c3)=NO2)CCN(C(=O)c2cc(OCC)c(OCC)c(OCC)c2)CC1` (stereo not drawn), the inhibition is reported as -4.27%. For `Cn1c(SCC(=O)Nc2ccc(N3CCOCC3)cc2)nnc1C(F)(F)F`, the inhibition was -4.28%. `O=C1c2cccnc2C(Nc2ccc(S(=O)(=O)N3CCCCCC3)cc2)N1Cc1ccccc1` (stereo not drawn) showed an inhibition of 34.2%. Work on `ON=C1/C(=N\O)CC2(C/C1=N/O)OCCO2` yielded an inhibition of -13.1%. `CCN(CC)C(=O)CSc1nnc(C2CCCCC2)o1` showed an inhibition of 2.18%. For `O=C(c1ccc(CSc2ccccc2)cc1)N1CCCCCC1`, the inhibition was 42.3% (active). In the case of `Cc1cccc(-c2c(NC(=O)c3ccco3)oc3ccc(Cl)cc3c2=O)c1`, the inhibition is reported as 7.38%. For `Cc1cnc(C(=O)Oc2cccc(Cl)c2Cl)cn1`, the inhibition was -10.1%. With `CCOC(=O)C1CCN(CCC(=O)Nc2cccc(C)c2)CC1` the inhibition was 11.5%. For `COc1ccc(N2CCN(C(=O)c3ccc4c(Cl)c5c(nc4c3)CCCC5)CC2)cc1`, the inhibition was -0.417%. In the case of `CNC(C)C#Cc1ccc2sc3cc(OC)c(OC)cc3c(=O)c2c1` (stereo not drawn), the inhibition is reported as 43.4% (active). `CC(=O)c1cccc(OCC(=O)OCC(=O)Nc2cc(S(=O)(=O)N3CCCCC3)ccc2C)c1` showed an inhibition of 1.6%. With `CCCc1nn2c(=O)cc(CSCC(=O)Nc3cccc(C)c3)nc2s1` the inhibition was 5.18%. With `COc1ccc(NC(=O)C2C3CCC(O3)C2C(=O)O)cc1OC` (stereo not drawn) the inhibition was -1.54%. `COc1ccc2nc(NC(=O)NC3CCCCC3)sc2c1` gave an inhibition of 21.2%. Compound `O=C(NCc1ccco1)/C(=C/c1cccc([N+](=O)[O-])c1)NC(=O)c1ccco1` has an inhibition of 15.4%. Compound `Cn1c2ccccc2c(=O)c2c(O)cccc21` has an inhibition of 6.4%. Compound `CCC(C)Cn1c(O)cc2nn(-c3nc4ccccc4s3)c(=O)c-2c1C` (stereo not drawn) has an inhibition of 0.194%. For `O=C(Nc1ccncc1)Nc1ccc(F)cc1`, the inhibition was -16.8%. With `CC(=NCc1ccc2c(c1)OCO2)C1=C(O)c2ccccc2C1=O` the inhibition was 61.2% (active). `O=C(COC(=O)CCc1ccc(S(=O)(=O)N2CCOCC2)cc1)Nc1cccc(Cl)c1` showed an inhibition of 5.19%. In the case of `Cc1cc(F)ccc1NC(=O)C(C)n1c2ccccc2c2nc(=O)cc(C)n21` (stereo not drawn), the inhibition is reported as 13.9%. Compound `CC(C)c1ccc(S(=O)(=O)N2CCN(C(C)C(=O)NC3CCCC3)CC2)cc1` (stereo not drawn) has an inhibition of 13.4%. For `CCN1CCN(C(c2cccnc2)c2cc(Cl)c3cccnc3c2O)CC1` (stereo not drawn), the inhibition was 50.7% (active). In the case of `CCOc1ccc(CN2CCN(Cc3ccc(C)o3)CC2CCO)cc1` (stereo not drawn), the inhibition is reported as 5.81%. With `Cc1ccccc1OCC(=O)Nc1ccc(N2CCN(C(=O)C(C)C)CC2)c(Cl)c1` the inhibition was 63.3% (active). With `NC(=O)c1sc2nc3c(c(-c4ccccc4)c2c1N)CCC3` the inhibition was 41.3% (active). Work on `COc1ccc2c(CC(=O)N3CCc4cc(OC)c(OC)cc4C3)coc2c1` yielded an inhibition of 8.12%. Work on `CCNC(=S)N1CCN(CCN=CC2=C(O)CC(C)(C)CC2=O)CC1` yielded an inhibition of -11.3%. For `COCCNC(=O)/C(C#N)=C/c1cccc(OCc2ccccc2)c1`, the inhibition was 52.7% (active). `O=C(CCNC(=O)c1ccccc1)Nc1nc2ccccc2s1` showed an inhibition of -11%. `CC(=O)Oc1cccc(C(=O)Nc2ccccc2NC(=O)c2cccc(OC(C)=O)c2)c1` gave an inhibition of -9.31%. Compound `C/C(=N\NC(=S)NCc1ccccc1)c1ccc(Cl)cc1` has an inhibition of 22.9%. Work on `Clc1ccc(Cl)c(Oc2ccc(Oc3nc(Cl)ccc3Cl)cc2)n1` yielded an inhibition of 9.8%. With `CCOC(=O)Cc1csc(SCc2cc(=O)oc3cc(O)ccc23)n1` the inhibition was 12.7%. In the case of `Cn1c(SCC(=O)Nc2cccc(NC(=O)c3cccs3)c2)nnc1-c1ccncc1`, the inhibition is reported as -9.32%. `COc1cccc(CNC(=O)C2CCN(S(=O)(=O)c3cccc4cccnc34)CC2)c1` gave an inhibition of 13.9%. Compound `CCOC(=O)Cc1csc(NC(=O)COc2ccc3c(C)cc(=O)oc3c2)n1` has an inhibition of 11.9%. Compound `COc1ccccc1CN(C)C(=O)C1(c2ccc(Cl)cc2)CC1` has an inhibition of 3.3%. For `COC(=O)c1ccccc1NC(=O)CN(Cc1ccc(Cl)cc1)S(C)(=O)=O`, the inhibition was 10.7%. For `COc1ccccc1CNS(=O)(=O)c1ccc2c(c1)NC(=O)CS2`, the inhibition was -7.01%. With `O=[N+]([O-])c1ccc(N2CCN(c3ccc(O)cc3)CC2)c(Cl)c1` the inhibition was 40.3% (active). For `Cc1cc(C)c(NC(=O)CN2C(=O)NC(Cc3ccccc3)C2=O)c(C)c1` (stereo not drawn), the inhibition was -9.44%. In the case of `O=C(Nc1ccccc1N1CCOCC1)c1ccncc1`, the inhibition is reported as -6.96%. Compound `O=C(COC(=O)c1ccccc1Br)Nc1nnc(-c2ccccc2)o1` has an inhibition of 0.631%. With `Cc1nonc1C1CCCN1C(=O)c1cc(COc2cccc(C(F)(F)F)c2)on1` (stereo not drawn) the inhibition was 46.1% (active). With `Cn1nnnc1SCC(=O)NNC(=O)c1ccc(Br)cc1` the inhibition was 0.63%. In the case of `CCN(CC)Cc1csc2ccc(Br)cc12`, the inhibition is reported as 7.29%. `O=C(NC1CCCC1)C(=O)c1c[nH]c2ccccc12` showed an inhibition of -16.2%. For `CCn1nc(C(=O)NNS(=O)(=O)c2cc(/C=C/C(=O)O)cc(OC)c2OC)c2ccccc2c1=O`, the inhibition was -3.64%. `O=c1ccc2c(-c3ccccc3S(=O)(=O)O)c3ccc(O)c(O)c3oc-2c1O` showed an inhibition of 38.3%.
